Experimental data: PMC11006913
Changes are numbered by the printed parent chain.

Tests used:
Test in all cases: PBM; 200 nM protein, PBS
Settings in all cases: dsDNA, one strand shown
CRX [1] = target: CRX (Homo sapiens, UniProt O43186 26-111)
CRX [2] = target: CRX (Homo sapiens, UniProt O43186 26-111, E42D)
PITX2 = PITX2 (Homo sapiens, UniProt Q99697 72-157)
CRX [3] = target: CRX (Homo sapiens, UniProt O43186 26-111, R41L)
PROP1 [4] = target: PROP1 (Homo sapiens, UniProt O75360 56-141)
PROP1 [5] = target: PROP1 (Homo sapiens, UniProt O75360 56-141, F88S)
PROP1 (Homo sapiens, UniProt O75360 56-141, F88S), sequence (O75360 56-141 F88S): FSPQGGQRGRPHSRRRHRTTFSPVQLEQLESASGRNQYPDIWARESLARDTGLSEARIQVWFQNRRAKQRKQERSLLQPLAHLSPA

ALX1 [6] = target: ALX1 (Homo sapiens, UniProt Q15699 118-204, L144V)
ALX1 (Homo sapiens, UniProt Q15699 118-204, L144V), sequence (Q15699 118-204 L144V): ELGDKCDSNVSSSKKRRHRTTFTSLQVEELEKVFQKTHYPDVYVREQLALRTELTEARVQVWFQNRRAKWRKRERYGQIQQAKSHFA

ALX1 [7] = target: ALX1 (Homo sapiens, UniProt Q15699 118-204, L144R)
ALX1 (Homo sapiens, UniProt Q15699 118-204, L144R), sequence (Q15699 118-204 L144R): as the sequence (Q15699 118-204 L144V) above, with V27R counted along it

ALX1 [8] = target: ALX1 (Homo sapiens, UniProt Q15699 118-204)
ALX1 (Homo sapiens, UniProt Q15699 118-204), sequence (Q15699 118-204): as the sequence (Q15699 118-204 L144V) above, with V27L counted along it

ALX3 [9] = target: ALX3 (Homo sapiens, UniProt O95076 139-225, N203Q)
ALX3 (Homo sapiens, UniProt O95076 139-225, N203Q), sequence (O95076 139-225 N203Q): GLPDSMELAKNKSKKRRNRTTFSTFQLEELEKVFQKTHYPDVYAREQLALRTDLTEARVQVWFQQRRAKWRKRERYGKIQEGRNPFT

ALX3 [10] = target: ALX3 (Homo sapiens, UniProt O95076 139-225)
ALX3 (Homo sapiens, UniProt O95076 139-225), sequence (O95076 139-225): as the sequence (O95076 139-225 N203Q) above, with Q65N counted along it

ALX3 [11] = target: ALX3 (Homo sapiens, UniProt O95076 139-225, L168Q)
ALX3 (Homo sapiens, UniProt O95076 139-225, L168Q), sequence (O95076 139-225 L168Q): as the sequence (O95076 139-225 N203Q) above, with L30Q, Q65N counted along it

ALX3 [12] = target: ALX3 (Homo sapiens, UniProt O95076 139-225, L168V)
ALX3 (Homo sapiens, UniProt O95076 139-225, L168V), sequence (O95076 139-225 L168V): as the sequence (O95076 139-225 N203Q) above, with L30V, Q65N counted along it

ALX3 [13] = target: ALX3 (Homo sapiens, UniProt O95076 139-225, N203S)
ALX3 (Homo sapiens, UniProt O95076 139-225, N203S), sequence (O95076 139-225 N203S): as the sequence (O95076 139-225 N203Q) above, with Q65S counted along it

MSX2 [14] = target: MSX2 (Homo sapiens, UniProt P35548 130-214, R199I)
MSX2 (Homo sapiens, UniProt P35548 130-214, R199I), sequence (P35548 130-214 R199I): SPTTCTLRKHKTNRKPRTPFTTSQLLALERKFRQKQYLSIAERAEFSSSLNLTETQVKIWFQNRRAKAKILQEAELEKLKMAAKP

MSX2 [15] = target: MSX2 (Homo sapiens, UniProt P35548 130-214)
MSX2 (Homo sapiens, UniProt P35548 130-214), sequence (P35548 130-214): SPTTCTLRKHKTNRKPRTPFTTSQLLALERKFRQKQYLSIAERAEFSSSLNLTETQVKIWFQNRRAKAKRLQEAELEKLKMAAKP

MSX2 [16] = target: MSX2 (Homo sapiens, UniProt P35548 130-214, F161Y)
MSX2 (Homo sapiens, UniProt P35548 130-214, F161Y), sequence (P35548 130-214 F161Y): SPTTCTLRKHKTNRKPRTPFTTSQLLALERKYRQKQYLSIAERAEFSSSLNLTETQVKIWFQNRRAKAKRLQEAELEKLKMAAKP

NKX2-6 [17] = target: T1, NKX2-6 (Homo sapiens, UniProt A6NCS4 118-204)
T1 sequence: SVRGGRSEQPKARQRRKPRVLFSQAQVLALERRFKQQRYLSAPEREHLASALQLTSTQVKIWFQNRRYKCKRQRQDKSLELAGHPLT

NKX2-6 [18] = target: T2, NKX2-6 (Homo sapiens, UniProt A6NCS4 118-204, F151L)
T2 sequence: T1 sequence with F34L

HOXD13 [19] = target: HOXD13 (Homo sapiens, UniProt P35453 263-343, T313R)
HOXD13 (Homo sapiens, UniProt P35453 263-343, T313R), sequence (P35453 263-343 T313R): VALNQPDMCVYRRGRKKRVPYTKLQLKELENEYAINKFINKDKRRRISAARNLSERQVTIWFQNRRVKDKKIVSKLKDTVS

HOXD13 [20] = target: HOXD13 (Homo sapiens, UniProt P35453 263-343)
HOXD13 (Homo sapiens, UniProt P35453 263-343), sequence (P35453 263-343): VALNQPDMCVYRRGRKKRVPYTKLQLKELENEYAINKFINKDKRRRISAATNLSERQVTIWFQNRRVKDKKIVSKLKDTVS

HOXD13 [21] = target: HOXD13 (Homo sapiens, UniProt P35453 263-343, T313A)
HOXD13 (Homo sapiens, UniProt P35453 263-343, T313A), sequence (P35453 263-343 T313A): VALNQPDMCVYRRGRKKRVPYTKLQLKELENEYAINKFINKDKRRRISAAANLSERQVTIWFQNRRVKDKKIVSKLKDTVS

CRX (Homo sapiens, UniProt O43186 26-111), sequence (O43186 26-111): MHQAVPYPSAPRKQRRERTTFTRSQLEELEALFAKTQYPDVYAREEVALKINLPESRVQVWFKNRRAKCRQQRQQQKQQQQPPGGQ
CRX (Homo sapiens, UniProt O43186 26-111, R41L), sequence (O43186 26-111 R41L): as the sequence (O43186 26-111) above, with R16L counted along it
CRX (Homo sapiens, UniProt O43186 26-111, E42D), sequence (O43186 26-111 E42D): as the sequence (O43186 26-111) above, with E17D counted along it
PROP1 (Homo sapiens, UniProt O75360 56-141), sequence (O75360 56-141): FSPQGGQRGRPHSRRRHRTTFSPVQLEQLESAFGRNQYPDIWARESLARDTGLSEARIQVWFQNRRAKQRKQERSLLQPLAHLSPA

## AGTTAATC
CRX [1]
  binding signal: 12.7 upbm affinity estimate (log intensity, higher = more binding, comparable within an allelic series)
CRX [2]
  binding signal: 12.7 upbm affinity estimate (log intensity, higher = more binding, comparable within an allelic series)
PITX2
  binding signal: 12.3 upbm affinity estimate (log intensity, higher = more binding, comparable within an allelic series)
CRX [3]
  binding signal: 12.4 upbm affinity estimate (log intensity, higher = more binding, comparable within an allelic series)

## GTTGGCCA
CRX [1]
  binding signal: 8.35 upbm affinity estimate (log intensity, higher = more binding, comparable within an allelic series)
CRX [2]
  binding signal: 8.33 upbm affinity estimate (log intensity, higher = more binding, comparable within an allelic series)
PITX2
  binding signal: 8.06 upbm affinity estimate (log intensity, higher = more binding, comparable within an allelic series)
CRX [3]
  binding signal: 8.24 upbm affinity estimate (log intensity, higher = more binding, comparable within an allelic series)

## CTAATCTC
CRX [1]
  binding signal: 13 upbm affinity estimate (log intensity, higher = more binding, comparable within an allelic series)
CRX [2]
  binding signal: 13 upbm affinity estimate (log intensity, higher = more binding, comparable within an allelic series)
PITX2
  binding signal: 12.6 upbm affinity estimate (log intensity, higher = more binding, comparable within an allelic series)
PROP1 [4]
  binding signal: 8.84 upbm affinity estimate (log intensity, higher = more binding, comparable within an allelic series)
PROP1 [5]
  binding signal: 7.25 upbm affinity estimate (log intensity, higher = more binding, comparable within an allelic series)
CRX [3]
  binding signal: 12.7 upbm affinity estimate (log intensity, higher = more binding, comparable within an allelic series)

## TAATCCGA
CRX [1]
  binding signal: 13.6 upbm affinity estimate (log intensity, higher = more binding, comparable within an allelic series)
CRX [2]
  binding signal: 13.6 upbm affinity estimate (log intensity, higher = more binding, comparable within an allelic series)
PITX2
  binding signal: 13.1 upbm affinity estimate (log intensity, higher = more binding, comparable within an allelic series)
CRX [3]
  binding signal: 13.5 upbm affinity estimate (log intensity, higher = more binding, comparable within an allelic series)

## CGGGATTA
CRX [1]
  binding signal: 13.4 upbm affinity estimate (log intensity, higher = more binding, comparable within an allelic series)
CRX [2]
  binding signal: 13.4 upbm affinity estimate (log intensity, higher = more binding, comparable within an allelic series)
PITX2
  binding signal: 13.3 upbm affinity estimate (log intensity, higher = more binding, comparable within an allelic series)
CRX [3]
  binding signal: 13.3 upbm affinity estimate (log intensity, higher = more binding, comparable within an allelic series)

## AGGATTAA
CRX [1]
  binding signal: 13.6 upbm affinity estimate (log intensity, higher = more binding, comparable within an allelic series)
CRX [2]
  binding signal: 13.7 upbm affinity estimate (log intensity, higher = more binding, comparable within an allelic series)
PITX2
  binding signal: 13.3 upbm affinity estimate (log intensity, higher = more binding, comparable within an allelic series)
CRX [3]
  binding signal: 13.5 upbm affinity estimate (log intensity, higher = more binding, comparable within an allelic series)

## GCAAGGAC
CRX [1]
  binding signal: 8.57 upbm affinity estimate (log intensity, higher = more binding, comparable within an allelic series)
CRX [2]
  binding signal: 8.32 upbm affinity estimate (log intensity, higher = more binding, comparable within an allelic series)
ALX1 [6]
  binding signal: 6.53 upbm affinity estimate (log intensity, higher = more binding, comparable within an allelic series)
ALX1 [7]
  binding signal: 6.6 upbm affinity estimate (log intensity, higher = more binding, comparable within an allelic series)
CRX [3]
  binding signal: 8.3 upbm affinity estimate (log intensity, higher = more binding, comparable within an allelic series)
ALX1 [8]
  binding signal: 6.36 upbm affinity estimate (log intensity, higher = more binding, comparable within an allelic series)

## CTCCGCGC
CRX [1]
  binding signal: 8.47 upbm affinity estimate (log intensity, higher = more binding, comparable within an allelic series)
CRX [2]
  binding signal: 8.47 upbm affinity estimate (log intensity, higher = more binding, comparable within an allelic series)
ALX3 [9]
  binding signal: 7.75 upbm affinity estimate (log intensity, higher = more binding, comparable within an allelic series)
ALX3 [10]
  binding signal: 7.82 upbm affinity estimate (log intensity, higher = more binding, comparable within an allelic series)
ALX3 [11]
  binding signal: 7.71 upbm affinity estimate (log intensity, higher = more binding, comparable within an allelic series)
ALX3 [12]
  binding signal: 7.69 upbm affinity estimate (log intensity, higher = more binding, comparable within an allelic series)
CRX [3]
  binding signal: 8.43 upbm affinity estimate (log intensity, higher = more binding, comparable within an allelic series)
ALX3 [13]
  binding signal: 7.76 upbm affinity estimate (log intensity, higher = more binding, comparable within an allelic series)

## AGGTGCGG
CRX [1]
  binding signal: 8.42 upbm affinity estimate (log intensity, higher = more binding, comparable within an allelic series)
CRX [2]
  binding signal: 8.46 upbm affinity estimate (log intensity, higher = more binding, comparable within an allelic series)
ALX3 [9]
  binding signal: 7.78 upbm affinity estimate (log intensity, higher = more binding, comparable within an allelic series)
ALX3 [10]
  binding signal: 7.66 upbm affinity estimate (log intensity, higher = more binding, comparable within an allelic series)
ALX3 [11]
  binding signal: 7.81 upbm affinity estimate (log intensity, higher = more binding, comparable within an allelic series)
ALX3 [12]
  binding signal: 7.75 upbm affinity estimate (log intensity, higher = more binding, comparable within an allelic series)
CRX [3]
  binding signal: 8.35 upbm affinity estimate (log intensity, higher = more binding, comparable within an allelic series)
ALX3 [13]
  binding signal: 7.79 upbm affinity estimate (log intensity, higher = more binding, comparable within an allelic series)

## AGGATTAT
CRX [1]
  binding signal: 13.4 upbm affinity estimate (log intensity, higher = more binding, comparable within an allelic series)
CRX [2]
  binding signal: 13.5 upbm affinity estimate (log intensity, higher = more binding, comparable within an allelic series)
PITX2
  binding signal: 13.2 upbm affinity estimate (log intensity, higher = more binding, comparable within an allelic series)
CRX [3]
  binding signal: 13.5 upbm affinity estimate (log intensity, higher = more binding, comparable within an allelic series)

## ATAATCCG
CRX [1]
  binding signal: 13.7 upbm affinity estimate (log intensity, higher = more binding, comparable within an allelic series)
CRX [2]
  binding signal: 13.8 upbm affinity estimate (log intensity, higher = more binding, comparable within an allelic series)
PITX2
  binding signal: 13.3 upbm affinity estimate (log intensity, higher = more binding, comparable within an allelic series)
CRX [3]
  binding signal: 13.9 upbm affinity estimate (log intensity, higher = more binding, comparable within an allelic series)

## GCGCACGC
CRX [1]
  binding signal: 8.22 upbm affinity estimate (log intensity, higher = more binding, comparable within an allelic series)
CRX [2]
  binding signal: 8.37 upbm affinity estimate (log intensity, higher = more binding, comparable within an allelic series)
PITX2
  binding signal: 7.91 upbm affinity estimate (log intensity, higher = more binding, comparable within an allelic series)
CRX [3]
  binding signal: 8.29 upbm affinity estimate (log intensity, higher = more binding, comparable within an allelic series)

## CGCGCCAG
CRX [1]
  binding signal: 8.61 upbm affinity estimate (log intensity, higher = more binding, comparable within an allelic series)
CRX [2]
  binding signal: 8.52 upbm affinity estimate (log intensity, higher = more binding, comparable within an allelic series)
MSX2 [14]
  binding signal: 9.5 upbm affinity estimate (log intensity, higher = more binding, comparable within an allelic series)
MSX2 [15]
  binding signal: 9.73 upbm affinity estimate (log intensity, higher = more binding, comparable within an allelic series)
MSX2 [16]
  binding signal: 9.71 upbm affinity estimate (log intensity, higher = more binding, comparable within an allelic series)
CRX [3]
  binding signal: 8.44 upbm affinity estimate (log intensity, higher = more binding, comparable within an allelic series)

## GATAATCC
CRX [1]
  binding signal: 13.6 upbm affinity estimate (log intensity, higher = more binding, comparable within an allelic series)
CRX [2]
  binding signal: 13.8 upbm affinity estimate (log intensity, higher = more binding, comparable within an allelic series)
PITX2
  binding signal: 13.4 upbm affinity estimate (log intensity, higher = more binding, comparable within an allelic series)
CRX [3]
  binding signal: 13.9 upbm affinity estimate (log intensity, higher = more binding, comparable within an allelic series)

## GGCTTAAC
CRX [1]
  binding signal: 12.7 upbm affinity estimate (log intensity, higher = more binding, comparable within an allelic series)
CRX [2]
  binding signal: 12.6 upbm affinity estimate (log intensity, higher = more binding, comparable within an allelic series)
PITX2
  binding signal: 12.7 upbm affinity estimate (log intensity, higher = more binding, comparable within an allelic series)
CRX [3]
  binding signal: 12.1 upbm affinity estimate (log intensity, higher = more binding, comparable within an allelic series)

## GGGGCTTA
CRX [1]
  binding signal: 12.8 upbm affinity estimate (log intensity, higher = more binding, comparable within an allelic series)
CRX [2]
  binding signal: 12.7 upbm affinity estimate (log intensity, higher = more binding, comparable within an allelic series)
PITX2
  binding signal: 12.4 upbm affinity estimate (log intensity, higher = more binding, comparable within an allelic series)

## ACCTCCCA
CRX [1]
  binding signal: 8.37 upbm affinity estimate (log intensity, higher = more binding, comparable within an allelic series)
CRX [2]
  binding signal: 8.4 upbm affinity estimate (log intensity, higher = more binding, comparable within an allelic series)
PITX2
  binding signal: 8.05 upbm affinity estimate (log intensity, higher = more binding, comparable within an allelic series)
CRX [3]
  binding signal: 8.28 upbm affinity estimate (log intensity, higher = more binding, comparable within an allelic series)

## CGTCTGTC
CRX [1]
  binding signal: 8.37 upbm affinity estimate (log intensity, higher = more binding, comparable within an allelic series)
CRX [2]
  binding signal: 8.33 upbm affinity estimate (log intensity, higher = more binding, comparable within an allelic series)
NKX2-6 [17]
  binding signal: 9.53 upbm affinity estimate (log intensity, higher = more binding, comparable within an allelic series)
NKX2-6 [18]
  binding signal: 9.5 upbm affinity estimate (log intensity, higher = more binding, comparable within an allelic series)
CRX [3]
  binding signal: 8.42 upbm affinity estimate (log intensity, higher = more binding, comparable within an allelic series)

## GAGGATTA
CRX [1]
  binding signal: 13.5 upbm affinity estimate (log intensity, higher = more binding, comparable within an allelic series)
CRX [2]
  binding signal: 13.6 upbm affinity estimate (log intensity, higher = more binding, comparable within an allelic series)
PITX2
  binding signal: 13.1 upbm affinity estimate (log intensity, higher = more binding, comparable within an allelic series)
CRX [3]
  binding signal: 13.4 upbm affinity estimate (log intensity, higher = more binding, comparable within an allelic series)

## CACGCTCC
CRX [1]
  binding signal: 8.3 upbm affinity estimate (log intensity, higher = more binding, comparable within an allelic series)
CRX [2]
  binding signal: 8.47 upbm affinity estimate (log intensity, higher = more binding, comparable within an allelic series)
HOXD13 [19]
  binding signal: 9.56 upbm affinity estimate (log intensity, higher = more binding, comparable within an allelic series)
HOXD13 [20]
  binding signal: 9.55 upbm affinity estimate (log intensity, higher = more binding, comparable within an allelic series)
HOXD13 [21]
  binding signal: 9.79 upbm affinity estimate (log intensity, higher = more binding, comparable within an allelic series)
CRX [3]
  binding signal: 8.41 upbm affinity estimate (log intensity, higher = more binding, comparable within an allelic series)

## ATGGATTA
CRX [1]
  binding signal: 13.2 upbm affinity estimate (log intensity, higher = more binding, comparable within an allelic series)
CRX [2]
  binding signal: 13.2 upbm affinity estimate (log intensity, higher = more binding, comparable within an allelic series)
PITX2
  binding signal: 13.2 upbm affinity estimate (log intensity, higher = more binding, comparable within an allelic series)
CRX [3]
  binding signal: 13 upbm affinity estimate (log intensity, higher = more binding, comparable within an allelic series)

## ATAATCTC
CRX [1]
  binding signal: 13.1 upbm affinity estimate (log intensity, higher = more binding, comparable within an allelic series)
CRX [2]
  binding signal: 13.1 upbm affinity estimate (log intensity, higher = more binding, comparable within an allelic series)
PITX2
  binding signal: 12.7 upbm affinity estimate (log intensity, higher = more binding, comparable within an allelic series)
CRX [3]
  binding signal: 13.1 upbm affinity estimate (log intensity, higher = more binding, comparable within an allelic series)

## GGGATTAC
CRX [1]
  binding signal: 13.2 upbm affinity estimate (log intensity, higher = more binding, comparable within an allelic series)
CRX [2]
  binding signal: 13.2 upbm affinity estimate (log intensity, higher = more binding, comparable within an allelic series)
PITX2
  binding signal: 13.1 upbm affinity estimate (log intensity, higher = more binding, comparable within an allelic series)
CRX [3]
  binding signal: 13.2 upbm affinity estimate (log intensity, higher = more binding, comparable within an allelic series)
